Assay in all cases: DAPPL (digital affinity profiling via proximity ligation, sequencing); 10 mM Tris-HCl pH 7.5, 50 mM NaCl, 1 mM DTT, 4% glycerol, room temperature, 30 min; GST-TFs on glutathione beads, 16-mer random dsDNA library, 0.1% formaldehyde crosslink after washing; high values mean tight binding
For one assay, the target named is T1, FEV (Homo sapiens, UniProt Q99581 1-238).
T1 sequence: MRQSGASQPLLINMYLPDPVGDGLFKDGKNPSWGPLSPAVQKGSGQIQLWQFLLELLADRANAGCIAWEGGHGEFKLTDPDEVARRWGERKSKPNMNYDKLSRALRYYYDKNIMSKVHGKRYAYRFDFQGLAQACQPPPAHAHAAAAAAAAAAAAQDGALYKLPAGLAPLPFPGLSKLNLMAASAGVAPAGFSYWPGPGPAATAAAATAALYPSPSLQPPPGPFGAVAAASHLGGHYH
Particulars: protein: recombinant; tags: N-terminal GST; dsDNA, one strand shown. Summed up:
(§1)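 Binding signal is each hexamer's read frequency for a factor divided by its frequency in the tag-only sample. The factors were GST-fused human transcription factors from yeast, captured on glutathione beads, DNA-barcoded and pooled with that sample. Pools were incubated with 200 nmole of a random double-stranded 16-mer DNA library in Tris/NaCl/DTT/glycerol buffer at room temperature for 30 min, then washed, crosslinked with 0.1% formaldehyde, proximity-ligated with BsaI/T4 ligase (1 h, 37 °C), PCR-amplified and sequenced on an Illumina NextSeq500.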

The target of a further assay is ETV5 (Homo sapiens, UniProt P41161 1-510). Particulars: protein: recombinant; tags: N-terminal GST; dsDNA, one strand shown. Summed up: as §1
The target of a further assay is HSF1 (Homo sapiens, UniProt Q00613 1-529). Particulars: protein: recombinant; tags: N-terminal GST; chain copies: 3; dsDNA, one strand shown. A digest of the protocol: as §1
Another assay has as its target T2, SPIC (Homo sapiens, UniProt Q8N5J4 1-248).
T2 sequence: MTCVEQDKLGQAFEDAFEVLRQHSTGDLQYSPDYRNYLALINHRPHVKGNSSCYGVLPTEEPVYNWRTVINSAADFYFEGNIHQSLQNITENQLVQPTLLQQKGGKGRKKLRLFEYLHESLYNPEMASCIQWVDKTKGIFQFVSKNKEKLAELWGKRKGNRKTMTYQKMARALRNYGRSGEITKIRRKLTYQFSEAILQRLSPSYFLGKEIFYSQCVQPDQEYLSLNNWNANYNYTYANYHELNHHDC
Particulars: protein: recombinant; tags: N-terminal GST; dsDNA, one strand shown. A digest of the protocol:
as §1

Another assay deals with ELF4 (Homo sapiens, UniProt Q99607 1-663). Particulars: protein: recombinant; tags: N-terminal GST; dsDNA, one strand shown. A digest of the protocol: as §1
For another assay, the target named is T3, ELK4 (Homo sapiens, UniProt P28324-2 1-405).
T3 sequence: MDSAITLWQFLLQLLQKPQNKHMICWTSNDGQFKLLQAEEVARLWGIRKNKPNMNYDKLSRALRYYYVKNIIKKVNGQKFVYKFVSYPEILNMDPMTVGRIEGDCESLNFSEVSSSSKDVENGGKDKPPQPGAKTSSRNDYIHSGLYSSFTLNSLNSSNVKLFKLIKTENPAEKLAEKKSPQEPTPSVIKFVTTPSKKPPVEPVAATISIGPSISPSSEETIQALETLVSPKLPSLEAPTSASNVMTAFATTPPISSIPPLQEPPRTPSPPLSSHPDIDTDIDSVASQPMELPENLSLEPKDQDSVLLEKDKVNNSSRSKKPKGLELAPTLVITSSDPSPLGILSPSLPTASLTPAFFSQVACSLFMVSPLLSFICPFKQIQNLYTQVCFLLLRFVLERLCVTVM
Particulars: protein: recombinant; tags: N-terminal GST; dsDNA, one strand shown. Summed up: as §1

The next assay has as its target T4, ETV2 (Homo sapiens, UniProt O00321 1-342).
T4 sequence: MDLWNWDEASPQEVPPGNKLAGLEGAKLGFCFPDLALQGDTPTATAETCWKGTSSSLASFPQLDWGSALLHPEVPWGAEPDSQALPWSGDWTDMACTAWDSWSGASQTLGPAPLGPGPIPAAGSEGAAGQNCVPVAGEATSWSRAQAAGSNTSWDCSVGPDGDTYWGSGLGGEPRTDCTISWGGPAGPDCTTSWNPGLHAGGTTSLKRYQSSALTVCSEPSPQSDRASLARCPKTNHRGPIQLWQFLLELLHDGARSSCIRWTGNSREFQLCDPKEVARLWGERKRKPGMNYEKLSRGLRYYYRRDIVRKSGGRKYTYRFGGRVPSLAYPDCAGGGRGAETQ
Particulars: protein: recombinant; tags: N-terminal GST; dsDNA, one strand shown. A digest of the protocol: as §1

For another assay, the target named is T5, ELF3 (Homo sapiens, UniProt P78545 1-371).
T5 sequence: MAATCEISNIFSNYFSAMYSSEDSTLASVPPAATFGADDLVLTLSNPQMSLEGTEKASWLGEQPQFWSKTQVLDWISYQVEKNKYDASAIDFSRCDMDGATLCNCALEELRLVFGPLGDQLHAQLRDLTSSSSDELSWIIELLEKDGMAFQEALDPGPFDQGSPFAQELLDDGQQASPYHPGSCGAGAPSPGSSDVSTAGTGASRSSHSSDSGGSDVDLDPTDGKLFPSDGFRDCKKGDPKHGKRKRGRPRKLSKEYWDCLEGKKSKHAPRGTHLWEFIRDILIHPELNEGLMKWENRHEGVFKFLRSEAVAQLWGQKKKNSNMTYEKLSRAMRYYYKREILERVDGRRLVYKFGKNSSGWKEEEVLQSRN
Particulars: protein: recombinant; tags: N-terminal GST; dsDNA, one strand shown. A digest of the protocol:
as §1

In the next assay the target is CRX (Homo sapiens, UniProt O43186 1-299). Particulars: protein: recombinant; tags: N-terminal GST; dsDNA, one strand shown. Summed up:
as §1

Another assay has as its target ETV1 (Homo sapiens, UniProt P50549 1-477). Particulars: protein: recombinant; tags: N-terminal GST; dsDNA, one strand shown. Summed up: as §1
The target of a further assay is T6, ERF (Homo sapiens, UniProt P50548 1-548).
T6 sequence: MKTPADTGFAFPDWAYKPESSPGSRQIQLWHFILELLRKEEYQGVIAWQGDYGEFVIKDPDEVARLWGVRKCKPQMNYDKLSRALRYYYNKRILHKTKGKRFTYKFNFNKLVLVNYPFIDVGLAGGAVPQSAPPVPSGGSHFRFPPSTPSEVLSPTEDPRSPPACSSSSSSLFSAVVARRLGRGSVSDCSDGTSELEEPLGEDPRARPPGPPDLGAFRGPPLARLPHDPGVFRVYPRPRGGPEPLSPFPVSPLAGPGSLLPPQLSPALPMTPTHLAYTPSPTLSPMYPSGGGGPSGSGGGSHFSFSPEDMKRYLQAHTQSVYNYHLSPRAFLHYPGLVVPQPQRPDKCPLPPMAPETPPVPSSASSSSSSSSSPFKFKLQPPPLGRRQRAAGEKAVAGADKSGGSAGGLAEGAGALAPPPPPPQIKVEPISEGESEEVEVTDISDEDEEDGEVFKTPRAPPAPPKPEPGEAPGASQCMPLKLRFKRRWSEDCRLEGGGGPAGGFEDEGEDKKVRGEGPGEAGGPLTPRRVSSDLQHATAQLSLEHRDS
Particulars: protein: recombinant; tags: N-terminal GST; dsDNA, one strand shown. A digest of the protocol: as §1

A further assay has as its target T7, ETV3L (Homo sapiens, UniProt Q6ZN32 1-361).
T7 sequence: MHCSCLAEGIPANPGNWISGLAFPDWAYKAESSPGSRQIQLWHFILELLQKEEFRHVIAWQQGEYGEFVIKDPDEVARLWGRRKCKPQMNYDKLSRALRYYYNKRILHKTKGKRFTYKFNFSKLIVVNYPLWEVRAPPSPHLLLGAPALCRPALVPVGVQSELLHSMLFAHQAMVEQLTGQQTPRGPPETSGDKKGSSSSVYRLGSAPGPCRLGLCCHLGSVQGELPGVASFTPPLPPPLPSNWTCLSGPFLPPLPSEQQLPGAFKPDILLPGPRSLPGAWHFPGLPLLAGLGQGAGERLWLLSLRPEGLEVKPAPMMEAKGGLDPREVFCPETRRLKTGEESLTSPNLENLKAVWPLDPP
Particulars: protein: recombinant; tags: N-terminal GST; dsDNA, one strand shown. A digest of the protocol: as §1

The target of a further assay is T8, ETS2 (Homo sapiens, UniProt P15036 1-469).
T8 sequence: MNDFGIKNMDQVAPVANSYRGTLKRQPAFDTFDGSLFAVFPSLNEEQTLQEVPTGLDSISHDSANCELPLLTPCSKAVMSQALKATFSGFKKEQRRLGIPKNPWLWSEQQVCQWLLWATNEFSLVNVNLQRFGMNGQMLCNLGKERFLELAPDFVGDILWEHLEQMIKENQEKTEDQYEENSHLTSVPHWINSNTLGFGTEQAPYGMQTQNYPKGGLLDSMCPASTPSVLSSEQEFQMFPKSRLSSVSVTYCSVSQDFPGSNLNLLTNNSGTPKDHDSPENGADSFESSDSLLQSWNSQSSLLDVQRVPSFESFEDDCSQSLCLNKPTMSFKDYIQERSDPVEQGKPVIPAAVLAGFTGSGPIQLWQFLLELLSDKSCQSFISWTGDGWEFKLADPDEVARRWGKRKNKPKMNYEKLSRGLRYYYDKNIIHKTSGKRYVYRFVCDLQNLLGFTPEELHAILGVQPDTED
Particulars: protein: recombinant; tags: N-terminal GST; dsDNA, one strand shown. Summed up: as §1

The target in a further assay is T9, SPDEF (Homo sapiens, UniProt O95238 1-335).
T9 sequence: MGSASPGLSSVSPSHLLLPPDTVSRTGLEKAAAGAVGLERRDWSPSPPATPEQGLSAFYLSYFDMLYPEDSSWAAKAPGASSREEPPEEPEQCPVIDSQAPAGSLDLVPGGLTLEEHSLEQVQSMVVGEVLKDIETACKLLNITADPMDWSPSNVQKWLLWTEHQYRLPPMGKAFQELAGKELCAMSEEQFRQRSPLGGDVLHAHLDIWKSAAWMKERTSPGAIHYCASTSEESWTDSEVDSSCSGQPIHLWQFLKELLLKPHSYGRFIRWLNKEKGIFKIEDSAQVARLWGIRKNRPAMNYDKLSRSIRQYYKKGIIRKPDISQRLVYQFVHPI
Particulars: protein: recombinant; tags: N-terminal GST; dsDNA, one strand shown. Summed up: as §1

For the next assay, the target named is T10, ETV7 (Homo sapiens, UniProt Q9Y603 1-341).
T10 sequence: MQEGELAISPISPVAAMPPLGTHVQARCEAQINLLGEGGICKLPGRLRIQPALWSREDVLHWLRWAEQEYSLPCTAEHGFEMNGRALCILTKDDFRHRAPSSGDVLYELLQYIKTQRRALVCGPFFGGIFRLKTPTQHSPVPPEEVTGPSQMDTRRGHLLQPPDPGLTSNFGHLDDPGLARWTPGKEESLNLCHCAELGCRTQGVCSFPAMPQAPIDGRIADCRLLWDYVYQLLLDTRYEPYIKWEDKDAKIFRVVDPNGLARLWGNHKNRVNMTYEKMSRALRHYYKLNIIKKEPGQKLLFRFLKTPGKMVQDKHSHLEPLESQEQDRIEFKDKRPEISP
Particulars: protein: recombinant; tags: N-terminal GST; dsDNA, one strand shown. Summed up: as §1

The target of the next assay is T11, ELF5 (Homo sapiens, UniProt Q9UKW6-2 1-255).
T11 sequence: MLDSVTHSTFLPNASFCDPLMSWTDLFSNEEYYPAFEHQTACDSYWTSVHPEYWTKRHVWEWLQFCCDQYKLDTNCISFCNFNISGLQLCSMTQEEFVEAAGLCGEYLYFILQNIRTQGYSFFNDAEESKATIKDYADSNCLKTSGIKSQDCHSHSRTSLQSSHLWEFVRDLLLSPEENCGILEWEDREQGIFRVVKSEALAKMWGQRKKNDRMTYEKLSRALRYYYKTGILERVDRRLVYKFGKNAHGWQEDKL
Particulars: protein: recombinant; tags: N-terminal GST; dsDNA, one strand shown. Summed up: as §1

The target of another assay is T12, ETV3 (Homo sapiens, UniProt P41162-2 1-143).
T12 sequence: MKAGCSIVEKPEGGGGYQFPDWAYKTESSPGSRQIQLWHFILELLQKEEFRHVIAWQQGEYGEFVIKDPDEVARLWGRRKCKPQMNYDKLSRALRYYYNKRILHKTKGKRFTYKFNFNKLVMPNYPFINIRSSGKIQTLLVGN
Particulars: protein: recombinant; tags: N-terminal GST; dsDNA, one strand shown. Summed up: as §1

For another assay, the target named is ETV6 (Homo sapiens, UniProt P41212 1-452). Particulars: protein: recombinant; tags: N-terminal GST; dsDNA, one strand shown. Summed up: as §1
Chain of ETV6 (P41212 whole entry): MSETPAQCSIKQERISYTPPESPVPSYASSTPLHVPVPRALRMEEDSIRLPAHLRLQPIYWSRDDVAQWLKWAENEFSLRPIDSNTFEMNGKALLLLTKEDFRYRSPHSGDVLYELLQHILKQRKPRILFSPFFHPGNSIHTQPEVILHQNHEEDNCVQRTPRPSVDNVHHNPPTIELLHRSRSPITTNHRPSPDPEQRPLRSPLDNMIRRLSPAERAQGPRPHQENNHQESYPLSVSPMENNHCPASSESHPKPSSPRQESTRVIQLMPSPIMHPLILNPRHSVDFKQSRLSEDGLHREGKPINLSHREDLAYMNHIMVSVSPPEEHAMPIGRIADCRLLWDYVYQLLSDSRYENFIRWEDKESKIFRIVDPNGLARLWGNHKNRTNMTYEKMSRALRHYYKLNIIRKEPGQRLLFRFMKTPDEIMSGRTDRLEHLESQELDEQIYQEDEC

Chain of CRX (O43186 whole entry): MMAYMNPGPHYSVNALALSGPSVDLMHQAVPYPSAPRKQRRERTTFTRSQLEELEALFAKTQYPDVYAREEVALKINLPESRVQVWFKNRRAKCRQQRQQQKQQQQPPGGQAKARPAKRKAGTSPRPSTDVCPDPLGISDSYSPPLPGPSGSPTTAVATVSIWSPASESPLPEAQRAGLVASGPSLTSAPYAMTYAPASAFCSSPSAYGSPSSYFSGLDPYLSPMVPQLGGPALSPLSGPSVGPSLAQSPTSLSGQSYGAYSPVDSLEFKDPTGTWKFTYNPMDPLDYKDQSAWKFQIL
Chain of ELF4 (Q99607 whole entry): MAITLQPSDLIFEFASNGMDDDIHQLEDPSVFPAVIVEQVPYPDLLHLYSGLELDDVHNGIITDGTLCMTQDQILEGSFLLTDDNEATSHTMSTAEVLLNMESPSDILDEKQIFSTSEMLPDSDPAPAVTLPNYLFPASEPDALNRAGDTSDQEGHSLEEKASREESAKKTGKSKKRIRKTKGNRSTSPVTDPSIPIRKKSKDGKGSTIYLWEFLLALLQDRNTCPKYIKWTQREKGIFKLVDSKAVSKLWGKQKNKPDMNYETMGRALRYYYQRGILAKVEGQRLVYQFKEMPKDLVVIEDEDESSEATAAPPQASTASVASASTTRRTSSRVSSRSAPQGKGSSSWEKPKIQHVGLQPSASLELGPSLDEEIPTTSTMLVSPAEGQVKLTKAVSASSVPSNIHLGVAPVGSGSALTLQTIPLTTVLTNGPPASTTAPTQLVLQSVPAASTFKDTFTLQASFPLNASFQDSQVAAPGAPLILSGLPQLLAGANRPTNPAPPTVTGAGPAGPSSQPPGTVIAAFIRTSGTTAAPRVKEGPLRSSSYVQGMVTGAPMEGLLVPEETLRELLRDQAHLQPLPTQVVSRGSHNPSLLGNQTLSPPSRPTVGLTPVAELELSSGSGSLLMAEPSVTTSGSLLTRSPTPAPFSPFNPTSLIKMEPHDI
Chain of ETV1 (P50549 whole entry): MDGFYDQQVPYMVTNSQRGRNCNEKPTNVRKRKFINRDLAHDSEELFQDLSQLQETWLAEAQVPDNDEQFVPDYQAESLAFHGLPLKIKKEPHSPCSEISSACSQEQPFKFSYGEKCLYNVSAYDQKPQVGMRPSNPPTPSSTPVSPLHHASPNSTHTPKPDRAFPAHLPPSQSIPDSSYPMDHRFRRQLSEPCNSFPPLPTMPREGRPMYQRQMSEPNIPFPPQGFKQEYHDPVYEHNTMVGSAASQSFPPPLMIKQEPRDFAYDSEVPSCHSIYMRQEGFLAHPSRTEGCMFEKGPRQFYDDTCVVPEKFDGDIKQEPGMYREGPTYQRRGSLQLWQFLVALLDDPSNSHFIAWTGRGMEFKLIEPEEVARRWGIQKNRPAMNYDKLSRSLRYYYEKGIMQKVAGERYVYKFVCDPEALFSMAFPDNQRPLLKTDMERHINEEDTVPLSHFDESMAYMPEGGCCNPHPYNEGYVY
Chain of ETV5 (P41161 whole entry): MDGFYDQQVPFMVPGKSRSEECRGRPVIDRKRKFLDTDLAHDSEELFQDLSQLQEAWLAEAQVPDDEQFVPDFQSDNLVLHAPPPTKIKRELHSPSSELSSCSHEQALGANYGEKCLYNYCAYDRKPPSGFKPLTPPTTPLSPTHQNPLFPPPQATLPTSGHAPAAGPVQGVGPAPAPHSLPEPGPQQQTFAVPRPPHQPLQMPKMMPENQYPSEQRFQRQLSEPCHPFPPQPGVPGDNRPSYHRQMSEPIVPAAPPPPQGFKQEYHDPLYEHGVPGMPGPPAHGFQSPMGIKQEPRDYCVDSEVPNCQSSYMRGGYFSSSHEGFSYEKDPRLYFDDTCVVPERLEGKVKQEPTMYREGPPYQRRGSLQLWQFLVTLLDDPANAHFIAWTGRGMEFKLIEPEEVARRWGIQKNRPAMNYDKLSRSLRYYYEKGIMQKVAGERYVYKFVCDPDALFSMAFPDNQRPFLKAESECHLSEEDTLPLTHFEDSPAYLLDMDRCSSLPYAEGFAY
Chain of HSF1 (Q00613 whole entry): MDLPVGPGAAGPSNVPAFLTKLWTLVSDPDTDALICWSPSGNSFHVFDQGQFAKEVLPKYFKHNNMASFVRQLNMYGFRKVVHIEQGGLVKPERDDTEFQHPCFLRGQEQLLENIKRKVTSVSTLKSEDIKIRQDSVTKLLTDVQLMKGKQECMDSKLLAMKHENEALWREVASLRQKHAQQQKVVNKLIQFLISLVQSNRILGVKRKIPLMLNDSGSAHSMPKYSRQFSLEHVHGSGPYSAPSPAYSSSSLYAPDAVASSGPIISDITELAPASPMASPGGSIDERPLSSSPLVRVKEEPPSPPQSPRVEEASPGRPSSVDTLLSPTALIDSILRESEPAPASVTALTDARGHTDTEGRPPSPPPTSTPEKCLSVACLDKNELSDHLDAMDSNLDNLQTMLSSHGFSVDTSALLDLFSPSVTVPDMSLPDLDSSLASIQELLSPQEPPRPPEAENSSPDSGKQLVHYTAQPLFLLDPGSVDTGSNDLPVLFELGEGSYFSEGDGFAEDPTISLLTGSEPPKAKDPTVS

On to GATTTT, for which the binding signal in the assay with FEV was 1.09 fold enrichment (6-mer frequency, TF over GST control); in the assay with ETV5 it was 1.1 fold enrichment (6-mer frequency, TF over GST control); with HSF1, 1.45 fold enrichment (6-mer frequency, TF over GST control); with SPIC, 1.14 fold enrichment (6-mer frequency, TF over GST control); with ELF4, 1.15 fold enrichment (6-mer frequency, TF over GST control); with ELK4 it was 1.24 fold enrichment (6-mer frequency, TF over GST control). Also, the binding signal with ETV2 is 1.12 fold enrichment (6-mer frequency, TF over GST control); with ELF3 it was 1.14 fold enrichment (6-mer frequency, TF over GST control); in the assay with CRX, 1.72 fold enrichment (6-mer frequency, TF over GST control); with ETV1, 1.17 fold enrichment (6-mer frequency, TF over GST control); with ERF it was 1.16 fold enrichment (6-mer frequency, TF over GST control); with ETV3L it was 1.24 fold enrichment (6-mer frequency, TF over GST control). Moreover, the binding signal is 1.17 fold enrichment (6-mer frequency, TF over GST control) with ETS2; 1.14 fold enrichment (6-mer frequency, TF over GST control) with SPDEF; 1.13 fold enrichment (6-mer frequency, TF over GST control) with ETV7; 1.13 fold enrichment (6-mer frequency, TF over GST control) in the assay with ELF5; 1.08 fold enrichment (6-mer frequency, TF over GST control) with ETV3; 1.11 fold enrichment (6-mer frequency, TF over GST control) in the assay with ETV6.

(Values after paper PMC7862700, “An all-to-all approach to the identification of sequence-specific readers for epigenetic DNA modifications on cytosine”.)
